Data published in PubChem BioAssay (NCI).
Compounds without any hit were thinned out: in the full panel of roughly 83,000, 20% have a hit.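 Method: cells in 96-well plates; compound added at one concentration; 48 h incubation; percent growth measured; values under 10 scored active.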 Active and inactive are the calls of the source.

System: NCI-H460 lung
Experiment: NCI-60 one-dose screen, 48 h (100 = growth as untreated, 0 = no growth, -100 = all killed)
Details: 10 µM unless noted
Description: Growth inhibition of the NCI-H460 human Non-Small Cell Lung tumor cell line is measured as a screen for anti-cancer activity. Cells are grown in 96 well plates and exposed to the test compound for 48 hours. Compounds are tested at a single concentration, which is 10^-5 M for most compounds. The reported endpoint is percent growth (GI% or GIPRCNT), where numbers from 0 - 100% represent growth inhibition, and numbers from -100% - 0 represent cell death. For example, a value of 40 represents 60% growth inhibition. A value of 0 means no net growth occurred over the course of the experiment. A value of -40 indicates 40% of cells at the beginning of the experiment died by the end of the experiment. A value of -100 means all cells are dead at the end of the experiment.
NCI-60 Human Tumor Cell Lines Screen was performed using the standard one-dose NCI protocol, which is described in more detail at https://dtp.cancer.gov/discovery_development/nci-60/default.htm.
Compounds with GIPRCNT values below 10 were considered active. Activity score was based on GIPRCNT using the following formula: […]
Score is 0 for GIPRCNT values of 100 or above, 50 for GIPRCNT values of 0, and 100 for GIPRCNT values of -100.

SMILES	growth
CCCCC[C@H](O)C/C=C1/C(=O)C=C[C@@H]1C/C=C\CCCC(=O)O	66.9% (inactive)
COc1cccc(/C=C2\C=C(c3ccccc3)N(Cc3ccccc3)C2=O)c1	72.3% (inactive)
CN1CCN(Cc2ccc(NC(=O)c3cncc(C#Cc4cnccc4C#N)c3)cc2C(F)(F)F)CC1	59.2% (inactive)
CN1CCN(c2ccc(-c3ccc4ncc(C#N)c(Nc5ccc(F)c(Cl)c5)c4c3)cn2)CC1	26.9% (inactive)
CCCCC[C@H](O)C/C=C1/C(=O)C=C[C@@H]1C/C=C\CCCC(=O)OC	46.8% (inactive)
COc1cc2cc(Oc3ccc(NC(=O)Nc4cccc(C(F)(F)F)c4)cc3)c(C)nc2cc1OCCN1CCOCC1	16.4% (inactive)
Cc1cc2nc3ccc(N=Nc4ccc(N(C)C)cc4)cc3n(-c3ccccc3)c-2cc1=N	-58.1% (active)
Cn1cc(-c2ccc3cc(-c4ccc(CC(=O)Nc5cc(C(C)(C)C)nn5C)cc4)cnc3c2)cn1	9.41% (active)
O=C(N/N=C/c1ccc(Cl)cc1)c1ccc(C(F)(F)F)nc1Nc1cccc(C(F)(F)F)c1	6.99% (active)
Cc1ccc(-c2nc(N3CCN(CC(=O)Nc4ccc(Cl)cc4)CC3)c3ccccc3n2)cc1	98.4% (inactive)
CC(=O)Oc1ccccc1C(=O)N=C1[Se]CCCN1C(=O)c1ccccc1OC(C)=O	5.16% (active)
O=C(O)CCC/C=C\C[C@H]1C=CC(=O)/C1=C/C[C@@H](O)CCc1cccc(C(F)(F)F)c1	-65.1% (active)
CCOC(=O)Nc1ccc(-c2nc(-c3cccc(OC)c3)c(-c3ccnc(Br)c3)[nH]2)cc1	27.2% (inactive)
COc1ccc(-c2[nH]ncc2-c2cc3c(c(OC)c2)OCC(=O)N3)cc1	5.89% (active)
NCCNc1nc2ccccc2c2c(=O)c3cc(F)ccc3sc12	12.2% (inactive)
Cc1ccc(C(=O)N/N=C/c2cccc([N+](=O)[O-])c2)cn1	106% (inactive)
COc1ccc2[nH]c(-c3ccccc3)c(/C=C(\C#N)S(=O)(=O)c3ccccc3)c2c1	20% (inactive)
O=C(Nc1ccc(Cl)cc1F)c1cc(Cl)ccc1O	-5.39% (active)
Cn1cc(-c2cc3ncnc(Nc4ccc(CC(=O)Nc5cc(C(C)(C)C)on5)cc4)c3s2)cn1	28.4% (inactive)
COc1ccc(C2CC(c3ccc(Nc4ccnc5cc(Cl)ccc45)cc3)=NN2C=O)cc1 (stereo not given)	80.2% (inactive)

SMILES	growth
O=c1c2cc(F)ccc2sc2c(NCCN3CCOCC3)nc3ccccc3c12	31.8% (inactive)
Cc1c(C(=O)NCCCc2ccccc2)sc2ncc(-c3ccc(Br)cc3)n12	107% (inactive)
CCOC(=O)Cn1c(C)c(/C=N/NC(=O)c2cc3c(ccc4ccccc43)o2)c2ccccc21	5.99% (active)
CCN(CC)S(=O)(=O)c1ccc(NC(=O)CSc2nnc(C)n2-c2ccccc2)cc1	115% (inactive)
COc1ccc(C(=O)n2nc(-c3ccccc3)nc2N)cc1OC	98.3% (inactive)
COc1cccc(-c2nc(-c3ccc(NC(=O)c4ccccc4)cc3)[nH]c2-c2ccnc(Br)c2)c1	19.1% (inactive)
CC/C=C\C[C@@H](O)C/C=C1/C(=O)C=C[C@H]1C/C=C\CCCC(=O)OC	-33.2% (active)
NCCCNc1nc2ccccc2c2c(=O)c3cc(F)cc(F)c3sc12	-75.1% (active)
Nc1nc2ccccc2c2c(=O)c3cc(F)ccc3sc12	103% (inactive)
COc1ccc(-c2csc(NC(=O)N3CCN(c4cc5c(cc4F)c(=O)c(C(=O)O)cn5C4CC4)CC3)n2)cc1	4.13% (active)
CS(=O)(=O)Nc1cc(-c2ccc3ncnc(Nc4cccc(Cl)c4F)c3c2)cnc1Cl	41.5% (inactive)
NCCOc1ncccc1/C=C1\c2ccccc2-c2ccc(C(F)F)cc21	9.8% (active)
C=CCNc1ccc2c3c(cccc13)C(=O)N(N1C(=O)c3cccc4cccc(c34)C1=O)C2=O	102% (inactive)
CCCCOc1ccc(/C=N/NC(N)=S)cc1	96.5% (inactive)
COc1c(B(O)O)cc(F)cc1-c1nc2ccc3[nH]ncc3c2c2c1CCCC2	5.46% (active)
COc1ccc(C2=Nn3c(nnc3-c3cc(Cl)cc(Cl)c3Cl)SC2)cc1	-18.9% (active)
COc1ccc(C(=O)N=Nc2c(O)n(C)c3ccccc23)cc1	94% (inactive)
O=C1c2ccccc2NC(n2sc3ccccc3c2=O)N1c1ccccc1 (stereo not given)	107% (inactive)
CCCCCCN1C(=O)/C(=c2\sc3n(c2=O)C2C(NN=3)N(CC)C(=O)N2CC)c2ccccc21 (stereo not given)	-27.7% (active)
Brc1ccc2[nH]cc(-c3nc(-c4c[nH]c5ccncc45)cs3)c2c1	-91.1% (active)
